Sampled rows, rich in hits. Any-hit rate of the full collection: about 2.4%.
Pol eta inh-1 = inhibitors of human DNA polymerase eta. recombinant Pol eta, fluorescent DNA replication assay. 390,000 compounds, 1.2% hits. AID 588591. Potency, µM (series often up to 114 µM), for the others: at the highest dose activity change, negative = inhibition, most hits filed as inhibitors. Q9Y253; note: potency is the fitted concentration of half-maximal effect; % is set by controls: 0 for no effect and ±100 for the full control effect
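Pol eta (10 nM) was preincubated with compounds for 15 min at room temperature, after which fluorescent replication substrate (50 nM final) was added to start the reaction. Fluorescence was read kinetically at 0 and 10 min.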
GLS inh = blocks human kidney-isoform glutaminase activity. GLS enzymatic activity, qHTS titration. O94925. Potency, µM (titrated, usually from 45.5 µM), inactives show at the top dose activity change, negative = inhibition, actives largely listed as inhibitors. 410,000 compounds, 0.21% hits. AID 624170; note: potency is the fitted concentration of half-maximal effect; % is set by controls: 0 for no effect and ±100 for the full control effect
Target sequence (O94925 whole entry, looked up, canonical isoform): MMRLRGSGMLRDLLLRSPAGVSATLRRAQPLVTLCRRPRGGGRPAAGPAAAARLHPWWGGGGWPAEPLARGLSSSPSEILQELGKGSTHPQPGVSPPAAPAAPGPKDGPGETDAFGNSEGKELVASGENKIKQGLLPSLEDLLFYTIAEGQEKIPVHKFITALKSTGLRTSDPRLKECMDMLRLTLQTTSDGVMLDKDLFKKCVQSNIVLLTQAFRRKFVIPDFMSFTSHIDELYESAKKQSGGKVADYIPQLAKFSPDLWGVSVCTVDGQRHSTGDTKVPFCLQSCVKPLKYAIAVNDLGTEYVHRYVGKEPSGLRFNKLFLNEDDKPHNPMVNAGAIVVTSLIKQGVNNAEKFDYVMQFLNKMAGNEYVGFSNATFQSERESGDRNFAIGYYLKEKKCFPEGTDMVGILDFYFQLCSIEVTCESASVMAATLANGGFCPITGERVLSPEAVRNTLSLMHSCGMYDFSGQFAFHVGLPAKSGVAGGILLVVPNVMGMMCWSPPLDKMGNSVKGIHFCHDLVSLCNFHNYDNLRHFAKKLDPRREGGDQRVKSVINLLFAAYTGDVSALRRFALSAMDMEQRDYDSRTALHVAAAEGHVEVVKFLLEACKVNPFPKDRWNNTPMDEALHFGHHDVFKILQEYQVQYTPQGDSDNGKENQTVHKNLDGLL
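hKGA; 45 mM KH2PO4 pH 8.2 + 0.02% Tween-20; cpd via pin tool; 1 mM Gln soln; GluOx/HRP/Amplex Red; RT 30 min; fluor. t0 & final.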
Pol kappa inh-1 = blocks human DNA polymerase kappa activity; purified Pol kappa, fluorescent DNA synthesis assay, 10 min; Potency, µM (titrated, usually from 107 µM), without a hit: at the top dose activity, negative = inhibition, most hits filed as inhibitors; 400,000 compounds, 0.53% hits; AID 588579; note: potency is the fitted concentration of half-maximal effect; % is set by controls: 0 for no effect and ±100 for the full control effect
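50 nM final substrate added after 15 min RT preincubation of 10 nM Pol kappa with compound; fluorescence read at 0 and 10 min.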
GCN5L2 inh = blocks human GCN5L2 histone acetyltransferase; Q92830; GCN5L2 HAT assay, ThioGlo1 CoA-SH fluorescence; Potency, µM (titrated, usually from 58.9 µM), for inactives: at the top dose activity change, negative = inhibition, usual class: inhibitors; 390,000 compounds, 0.21% hits; note: potency is the fitted concentration of half-maximal effect; % is set by controls: 0 for no effect and ±100 for the full control effect
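GCN5L2 (20nM final) in 50mM HEPES, 0.1mM EDTA pH 7.5, 0.01% Tween-20 was preincubated 15 min at room temperature with compound, then given ThioGlo1 (50uM), H3(1-25) peptide (75uM) and acetyl-CoA (70uM); CoA-thiol fluorescence (Ex340/Em540) was read at 0 and 20 min.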
POLB inh = blocks human DNA polymerase beta activity. P06746. Pol beta primer extension/strand displacement, fluorescence kinetic. Potency, µM (titrated, usually from 114 µM), for inactives: top-dose activity change, negative = inhibition, usual class: inhibitors. 340,000 compounds, 1.3% hits. AID 485314; note: potency is the fitted concentration of half-maximal effect; % is set by controls: 0 for no effect and ±100 for the full control effect
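Human Pol beta at 10 nM; strand-displacement substrate 50 nM final. Compound exposure 15 min at room temperature before start, reaction 10 min at room temperature.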
POLI inh = inhibitors of human DNA polymerase iota. Q9UNA4. Pol iota fluorescent replication assay, 10 min. Potency, µM (top dose mostly 115 µM), for the others: at the highest dose activity, negative = inhibition, actives largely listed as inhibitors. 390,000 compounds, 1% hits; note: potency is the fitted concentration of half-maximal effect
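Fluorescent replication assay read twice, at 0 min and 10 min after adding 50 nM (final) substrate. Enzyme (10 nM) and compounds were first incubated 15 min at room temperature; enzyme-free buffer wells were negative controls.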
GALK inh confirm = galactokinase (human) inhibition, confirmation; shares compounds with Pol eta inh-1; purified GALK, Kinase-Glo ATP depletion luminescence; Potency, µM (series often up to 115 µM), without a hit: at the top dose activity, negative = inhibition, most hits filed as inhibitors; 150 compounds, 70% hits; AID 2015
Redox cycling = generates H2O2 by redox cycling, flagging GALK artifacts; 150 compounds, 40% hits; Phenol red-HRP H2O2 redox cycling, absorbance 600 nm; shares compounds with Pol eta inh-1; AID 2035; Potency, µM (top dose mostly 115 µM), for the others: at the top dose activity change, negative = H2O2 signal, actives largely listed as inhibitors
HEK293 viability = reduces HEK-293 cell viability in GALK counter-screen. shares compounds with Pol eta inh-1. 170 compounds, 10% hits. AID 2547. Potency, µM (doses to about 46.1 µM), inactives show at the top dose activity change, negative = cytotoxicity, most hits filed as inhibitors. HEK-293 viability, ATP luminescence (CellTiter-Glo), 24/48 h; note: potency is the fitted concentration of half-maximal effect; % is set by controls: 0 for no effect and ±100 for the full control effect
Pol kappa inh-2 = confirmation of human DNA polymerase kappa inhibitors; shares compounds with Pol eta inh-1; purified Pol-kappa, fluorescent strand-displacement substrate; Potency, µM, usual class: inhibitors; 920 compounds, 76% hits; note: potency is the fitted concentration of half-maximal effect
Pol eta inh-2 = confirmation of human DNA polymerase eta inhibitors. shares compounds with Pol eta inh-1. Pol eta primer extension, TAMRA/BHQ fluorescence, 10 min. Potency, µM, actives largely listed as inhibitors. 2,600 compounds, 64% hits; note: potency is the fitted concentration of half-maximal effect
* hit, by the source's call; ? = inconclusive; . = not tested or not shown; [ ] = remark or other dose. Calls come from the whole dose curve; as a rule, active = well fitted curve in the direction sought with a large enough effect; inconclusive = small, poorly fitted or top-dose-only effect, or another doubt; inactive = no such curve, though single readings can be large; an effect the other way counts as inactive or inconclusive.

SMILES	Pol eta inh-1	GLS inh	Pol kappa inh-1	GCN5L2 inh	POLB inh	POLI inh	Pol eta inh-2	others
CCOC(=O)N1CC(C)N(/[N+]([O-])=N/Oc2ccc([N+](=O)[O-])cc2[N+](=O)[O-])CC1C (stereo not drawn)	.	.	-7%	.	.	?	.
COc1ccccc1N1C(=O)NC(=O)/C(=C/c2ccc([N+](=O)[O-])s2)C1=O	18µM*	-4%	40µM*	-14%	?	?	38*
Cc1c(C(=O)Nc2ccccc2Cl)oc2ccc(S(=O)(=O)N3CCCCC3)cc12	-11%	-25%	-4%[60.1 µM]	3%	2%	?	.
Cc1cccc(N2C(=O)CSC23C(=O)N(CC(=O)Nc2cccc(Cl)c2)c2ccccc23)c1 (stereo not drawn)	-6%	-2%	-9%	-4%	-20%	?	.
Cc1ccc(S(=O)(=O)N2CCN(Cc3ccsc3)CC2)cc1	?	10%	-12%	-1%	0%	37%	.
C/C1=C\[C@@H](C)C/C=C/[C@H]2[C@@H]3O[C@]3(C)[C@@H](C)[C@H]3[C@H](Cc4c[nH]c5ccccc45)NC(=O)[C@]32C(=O)/C=C/C(=O)[C@@H]1O	?	-26%	?	-1%	22µM*	?	.
O=c1[nH]c(=O)n(Cc2ccco2)c(O)c1/C=N/N1CCCCC1	20µM*	-7%	89µM*	37%	?	?	38*	Pol kappa inh-2=24*
O=C1NC(=S)N(Cc2ccco2)C(=O)/C1=C\c1cccs1	.	.	.	8.9µM*	1.1µM*	.	.	GALK inh confirm=?;Redox cycling=2%;HEK293 viability=-2%
CC[C@@]1(O)C(=O)OCc2c1cc1n(c2=O)Cc2cc3ccccc3nc2-1	1%[57.1 µM]	.	8%[60.1 µM]	?	-8%[57.1 µM]	35%	.
CCC(N)CCc1c[nH]c2ccccc12 (stereo not drawn)	.	52%[99.4 µM]	.	.	.	.	.
C[C@]12O[C@H](C[C@]1(O)CO)n1c3ccccc3c3c4c(c5c6ccccc6n2c5c31)CNC4=O	.	20%	-10%[19.4 µM]	?	.	.	.
CCC(=O)OC1[C@@H](N2CCCCC2)C[C@H]2[C@@H]3CC[C@H]4C[C@H](OC(C)=O)[C@@H](N5CCCCC5)C[C@]4(C)[C@H]3CC[C@]12C (stereo partly drawn)	.	0%	.	.	.	.	.
COc1ccc(N2C(=O)NC(=O)/C(=C\c3ccc([N+](=O)[O-])s3)C2=O)cc1	18µM*	13µM*	50µM*	-20%	?	?	27*
COc1ccc(N2C(=O)/C(=C/C=C/c3ccccc3[N+](=O)[O-])C(=O)NC2=S)cc1	22µM*	-32%	?	?	20µM*	16µM*	?
C=CCN1C(=O)/C(=C/c2ccc(N3CCOCC3)o2)C(=O)NC1=S	-17%	-3%	-18%	1%	?	?	.
O=C(O)CCn1cc(C=C2C(=O)NC(=S)NC2=O)c(-c2ccccc2)n1	-13%	?	-2%	-4%	13%	71%	.
OC(c1ccc(Cl)cc1)(c1cncnc1)c1ccccc1Cl (stereo not drawn)	.	.	11%[60.1 µM]	27%	.	.	.
COc1ccc(N2C(=O)NC(=O)/C(=C/c3ccc([N+](=O)[O-])s3)C2=O)cc1	8.9µM*	-5%	18µM*	-15%	?	54%	30*
CCN(CC)c1ccc(/C=C2/C(=O)NC(=O)N(Cc3ccco3)C2=O)cc1	10µM*	15%	50µM*	1%	-27%	22µM*	?
CN(N=O)c1ccc(O)c(O)c1	0.89µM*	.	2.4µM*	4.5µM*	0.63µM*	0.79µM*	.
O=C(O)c1[nH]n(-c2ccc(S(=O)(=O)O)cc2)c(=O)c1N=Nc1ccc(S(=O)(=O)O)cc1	.	4%	-30%	.	.	?	.
COc1cccc(N2C(=O)NC(=O)/C(=C/c3ccc([N+](=O)[O-])s3)C2=O)c1	14µM*	?	32µM*	-5%	?	?	27*
CNCC(O)c1ccc(OC(=O)C(C)(C)C)c(OC(=O)C(C)(C)C)c1 (stereo not drawn)	-13%	12%	-18%	1%	.	?	.
O=C1NC(=O)N(c2ccccc2)C(=O)/C1=C/c1ccoc1	28µM*	?	?	1%	?	40µM*	76*

Source: PubChem BioAssay
